Results: the supplement of paper PMC3545927
Some of the results follow. How many sequences the whole screen found active is unknown.

Molecular target: furin, P09958
Test: furin cleavage Z-score vs untreated control; higher = more cleavage, active = 3.5 or more, inactive = 1 or less, 8 variable residues between constant flanks
Procedure, shortened: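 The cleavage Z-score was derived for purified furin acting on 8-mer peptides held on magnetic beads and fused to a cDNA oligonucleotide. Digests lasted 7.5, 15 or 30 min at 1:10 enzyme:substrate in 50 mM HEPES pH 7.5 with CaCl2 and NaCl. Sequencing counts of released DNA, log-transformed against furin-free reactions, were lowess-adjusted and scaled by median absolute deviation.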

furin, P09958, sequence (P09958 whole entry): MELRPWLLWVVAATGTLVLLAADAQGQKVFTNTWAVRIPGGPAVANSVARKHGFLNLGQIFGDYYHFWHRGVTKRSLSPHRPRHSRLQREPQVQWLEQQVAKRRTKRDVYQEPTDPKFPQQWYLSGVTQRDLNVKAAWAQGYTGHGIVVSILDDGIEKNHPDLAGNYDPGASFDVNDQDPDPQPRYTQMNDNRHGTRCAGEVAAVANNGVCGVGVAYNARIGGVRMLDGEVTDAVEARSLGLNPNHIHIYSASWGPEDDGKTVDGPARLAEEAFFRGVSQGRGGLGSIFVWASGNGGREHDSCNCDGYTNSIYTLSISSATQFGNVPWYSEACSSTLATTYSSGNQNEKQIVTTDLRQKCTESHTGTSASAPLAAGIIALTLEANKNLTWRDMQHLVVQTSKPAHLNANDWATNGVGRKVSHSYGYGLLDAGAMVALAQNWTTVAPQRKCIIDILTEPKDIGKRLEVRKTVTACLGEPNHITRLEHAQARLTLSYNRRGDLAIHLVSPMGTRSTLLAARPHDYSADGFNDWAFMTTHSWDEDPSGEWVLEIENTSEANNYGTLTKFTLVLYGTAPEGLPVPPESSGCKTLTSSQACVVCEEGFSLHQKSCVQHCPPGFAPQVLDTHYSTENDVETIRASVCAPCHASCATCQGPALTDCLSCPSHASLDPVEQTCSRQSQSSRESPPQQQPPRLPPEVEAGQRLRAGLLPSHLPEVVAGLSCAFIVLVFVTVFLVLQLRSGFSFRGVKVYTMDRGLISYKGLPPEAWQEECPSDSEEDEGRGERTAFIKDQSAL

Sequence: CAQEMEECSQAGNASASA [HC1802]
- furin cleavage Z-score (7.5 min): -0.772 (inactive)
- furin cleavage Z-score (15 min): 0.513 (inactive)
- furin cleavage Z-score (30 min): -1.67 (inactive)

Sequence: CAVVCCSMGYAGNASASA [HC2076]
- furin cleavage Z-score (7.5 min): -1.88 (inactive)
- furin cleavage Z-score (15 min): -0.775 (inactive)
- furin cleavage Z-score (30 min): -0.0504 (inactive)

Sequence: CAVVECSMSYAGNASASA [HC2032]
- furin cleavage Z-score (7.5 min): -0.21 (inactive)
- furin cleavage Z-score (15 min): -0.185 (inactive)
- furin cleavage Z-score (30 min): 0.282 (inactive)

Sequence: CAYYRGLDVSAGNASASA [HC869]
- furin cleavage Z-score (7.5 min): 0.136 (inactive)
- furin cleavage Z-score (15 min): -0.206 (inactive)
- furin cleavage Z-score (30 min): -0.42 (inactive)

Sequence: CAVRVQGLLRAGNASASA [HC617]
- furin cleavage Z-score (7.5 min): -0.956 (inactive)
- furin cleavage Z-score (15 min): -0.879 (inactive)
- furin cleavage Z-score (30 min): -0.866 (inactive)

Sequence: CARLSRGTRPAGNASASA [FS-1748]
- furin cleavage Z-score (7.5 min): 1.1
- furin cleavage Z-score (15 min): 0.607 (inactive)
- furin cleavage Z-score (30 min): 1.39

Sequence: CATLSTALAEAGNASASA [HC1330]
- furin cleavage Z-score (7.5 min): -0.432 (inactive)
- furin cleavage Z-score (15 min): -1.49 (inactive)
- furin cleavage Z-score (30 min): -1.25 (inactive)

Sequence: CAVRFRGKREAGNASASA [FS-514]
- furin cleavage Z-score (7.5 min): 11.2 (active)
- furin cleavage Z-score (15 min): 9.46 (active)
- furin cleavage Z-score (30 min): 7.95 (active)

Sequence: CARLFRGLDSAGNASASA [FS-2430]
- furin cleavage Z-score (7.5 min): -0.523 (inactive)
- furin cleavage Z-score (15 min): -0.794 (inactive)
- furin cleavage Z-score (30 min): 0.531 (inactive)

Sequence: CAALSRGKREAGNASASA [FS-1584]
- furin cleavage Z-score (7.5 min): 11.2 (active)
- furin cleavage Z-score (15 min): 11.6 (active)
- furin cleavage Z-score (30 min): 8.56 (active)

Sequence: CAMEECSQWLAGNASASA [HC1748]
- furin cleavage Z-score (7.5 min): 1.29
- furin cleavage Z-score (15 min): 1.35
- furin cleavage Z-score (30 min): -0.383 (inactive)

Sequence: CAQEMGGNITAGNASASA [HC1278]
- furin cleavage Z-score (7.5 min): 0.989 (inactive)
- furin cleavage Z-score (15 min): 0.052 (inactive)
- furin cleavage Z-score (30 min): 0.798 (inactive)

Sequence: CAANGSGPDQAGNASASA [HC398]
- furin cleavage Z-score (7.5 min): -0.135 (inactive)
- furin cleavage Z-score (15 min): -1.15 (inactive)
- furin cleavage Z-score (30 min): 0.257 (inactive)

Sequence: CAEVCCSMSYAGNASASA [HC1992]
- furin cleavage Z-score (7.5 min): 0.759 (inactive)
- furin cleavage Z-score (15 min): 0.26 (inactive)
- furin cleavage Z-score (30 min): 0.528 (inactive)

Sequence: CAAAIGSVGLAGNASASA [HC1079]
- furin cleavage Z-score (7.5 min): -0.425 (inactive)
- furin cleavage Z-score (15 min): -0.896 (inactive)
- furin cleavage Z-score (30 min): -0.452 (inactive)

Sequence: CARTMRSSAGAGNASASA [FS-2831]
- furin cleavage Z-score (7.5 min): 0.517 (inactive)
- furin cleavage Z-score (15 min): -0.365 (inactive)
- furin cleavage Z-score (30 min): 0.495 (inactive)

Sequence: CARRRRDVVTAGNASASA [FS-2232]
- furin cleavage Z-score (7.5 min): 11.1 (active)
- furin cleavage Z-score (15 min): 11.8 (active)
- furin cleavage Z-score (30 min): 8.98 (active)

Sequence: CARRRRAVGLAGNASASA [FS-2595]
- furin cleavage Z-score (7.5 min): 3.99 (active)
- furin cleavage Z-score (15 min): 4.72 (active)
- furin cleavage Z-score (30 min): 5.23 (active)

Sequence: CARRRRLVWTAGNASASA [FS-2079]
- furin cleavage Z-score (7.5 min): -0.712 (inactive)
- furin cleavage Z-score (15 min): 0.718 (inactive)
- furin cleavage Z-score (30 min): 2.58

Sequence: CARTMRSVGLAGNASASA [FS-1936]
- furin cleavage Z-score (7.5 min): 5.41 (active)
- furin cleavage Z-score (15 min): 6.11 (active)
- furin cleavage Z-score (30 min): 5.7 (active)

Sequence: CARRRRCVGLAGNASASA [FS-2403]
- furin cleavage Z-score (7.5 min): 2.54
- furin cleavage Z-score (15 min): 1.19
- furin cleavage Z-score (30 min): 5.18 (active)

Sequence: CARRRRSVQLAGNASASA [FS-1789]
- furin cleavage Z-score (7.5 min): 1.43
- furin cleavage Z-score (15 min): 0.51 (inactive)
- furin cleavage Z-score (30 min): 2.7

Sequence: CAADVVCCSMAGNASASA [HC2103]
- furin cleavage Z-score (7.5 min): 1.06
- furin cleavage Z-score (15 min): 0.666 (inactive)
- furin cleavage Z-score (30 min): 0.566 (inactive)

Sequence: CATLVFDITKAGNASASA [HC602]
- furin cleavage Z-score (7.5 min): 1.27
- furin cleavage Z-score (15 min): 0.292 (inactive)
- furin cleavage Z-score (30 min): -0.917 (inactive)

Sequence: CALITWGADTAGNASASA [HC652]
- furin cleavage Z-score (7.5 min): 0.62 (inactive)
- furin cleavage Z-score (15 min): 1.26
- furin cleavage Z-score (30 min): -1.35 (inactive)

Sequence: CAQLSAPSLKAGNASASA [HC1263]
- furin cleavage Z-score (7.5 min): 1.12
- furin cleavage Z-score (15 min): 0.729 (inactive)
- furin cleavage Z-score (30 min): -0.193 (inactive)

Sequence: CARSVRPVEFAGNASASA [FS-3100]
- furin cleavage Z-score (7.5 min): -0.873 (inactive)
- furin cleavage Z-score (15 min): -2.07 (inactive)
- furin cleavage Z-score (30 min): -1.68 (inactive)

Sequence: CARGRRSLGSAGNASASA [FS-1713]
- furin cleavage Z-score (7.5 min): 7.83 (active)
- furin cleavage Z-score (15 min): 9.89 (active)
- furin cleavage Z-score (30 min): 8.32 (active)

Sequence: CAVYRRSLGKAGNASASA [FS-2202]
- furin cleavage Z-score (7.5 min): -0.0765 (inactive)
- furin cleavage Z-score (15 min): -0.584 (inactive)
- furin cleavage Z-score (30 min): -0.11 (inactive)

Sequence: CARGRRSLEFAGNASASA [FS-1952]
- furin cleavage Z-score (7.5 min): 4.88 (active)
- furin cleavage Z-score (15 min): 7.64 (active)
- furin cleavage Z-score (30 min): 7.06 (active)
